In PubChem BioAssay AID652154 (Broad Institute, 2013) one finds inhibition data, which are given here for 18 compounds.

In all, about 360,000 compounds went through this assay and about 4,200 (1.2%) were called active. The sample as a whole holds a higher share of actives than the screen did. Unmarked numbers belong to inactive results.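 How the source made its calls: active means mean replicate inhibition at least 60% with every replicate also reaching 60%; inconclusive means only one of the two criteria is met; inactive means mean below 60% and not all replicates reaching 60%.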

The assay is described as follows: PAX8 transcriptional activity inhibition in RMG-I – RMG-I cells, luciferase, single concentration, primary screen (AID 652154).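 Further: luciferase light reporting Pax8 driven TPO promoter activity; plate controls were median of neutral control wells for no effect and mitoxantrone controls for full effect.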 The note with it: RMG-I TPO-luciferase reporter, SteadyGlo, 24 h; at 12.6 µM; active compounds read high.
On to `C[C@@H]1CN([C@H](C)CO)C(=O)c2cccc(NC(=O)c3ccncc3)c2O[C@@H]1CN(C)C`, for which the inhibition was -8.91%.

For `CCCNC(=O)N1C[C@H]2[C@@H](c3ccccc31)[C@H](CO)N2C(=O)NC(C)C`, the inhibition is -13%. As for `C[C@@H]1CCCCO[C@@H](CN(C)C(=O)Nc2cccc3ccccc23)[C@H](C)CN([C@@H](C)CO)C(=O)c2cc(NS(=O)(=O)c3ccccc3)ccc2O1`, the inhibition was 22.1%. On to `C[C@@H]1CCCCO[C@@H](CN(C)Cc2ccc(C(F)(F)F)cc2)[C@H](C)CN([C@H](C)CO)C(=O)c2cc(NS(=O)(=O)c3ccc(F)cc3)ccc2O1`, for which the inhibition is 104% (active). Take `COc1ccc(CN2C(=O)C(CC(=O)NCc3cccc4ccccc34)CC(C(=O)N3CCOCC3)=C2C)cc1` (configuration not stated): the inhibition was -99.8%. As to `O=C(C[C@H]1CC[C@@H](NC(=O)Nc2cc(F)ccc2F)[C@@H](CO)O1)NCc1ccncn1`, the inhibition is 0.809%. Take `COc1ccc(CN(C)C[C@@H]2OCCCC[C@@H](C)Oc3ccc(NC(=O)Nc4ccc(C(F)(F)F)cc4)cc3C(=O)N([C@H](C)CO)C[C@H]2C)cc1`: the inhibition was -16.7%. The figure for `O=C(C1CCOCC1)N1C[C@H]2[C@@H](c3ccccc31)[C@@H](CO)N2Cc1ccccc1F` is -11.6%. As for `NC1=CC(=O)C(=O)c2cccnc21`, the figure is 117% (active); as for `O=C(C[C@H]1C[C@@H]2c3cc(NC(=O)c4cccnc4)ccc3O[C@@H]2[C@H](CO)O1)NCc1ccccn1`, -7.94%; as for `COc1ccccc1NC(=O)N1C[C@H]2[C@@H](c3ccccc31)[C@@H](CO)N2C(=O)C1CCCC1`, 14.9%. Take `COc1ccccc1N1CCN(/N=C\C(Br)=C\c2ccccc2)CC1`: the inhibition is 3.71%. As for `C[C@@H]1CCCCO[C@@H](CN(C)Cc2ccc(C(F)(F)F)cc2)[C@@H](C)CN([C@H](C)CO)C(=O)c2cc(NC(=O)Nc3ccccc3)ccc2O1`, the inhibition was -1.66%. The figure for `C[C@H]1CN([C@@H](C)CO)S(=O)(=O)c2ccc(C#CCN(C)C)cc2O[C@H]1CN(C)C(=O)c1ccccc1F` is -3.76%.

As for `COc1ccc2[nH]c(C(=O)N/N=C/c3cc(OC)c(OC)c(OC)c3)cc2c1`, the inhibition is 85.3% (active). As to `CN(C)CC#Cc1ccc([C@H]2[C@@H](CO)N(C(=O)C3CCC3)[C@H]2C#N)cc1`, the inhibition is 3.44%.

Turning to `S=c1[nH]nc(-c2cccnc2)n1/N=C/C(Cl)=C\c1ccccc1`, the inhibition is 72.4% (active).

As to `CC(=O)N1CCOc2ccc(S(=O)(=O)N3CCN(c4cccc(C(F)(F)F)c4)CC3)cc21`, the inhibition is 92.2% (active).
